Among the data in the antibiotic and cytotoxicity screens of Wong et al. (2023) are cytotoxicity call values, retold here.

The structures appear in SMILES notation. The whole screen tested about 39,000 compounds, of which about 3,300 (8.5%) were called active. Only a selection was taken, and actives are over-represented in it overall.

The assay relates to HepG2. As to the kind of experiment: cytotoxicity call (relative viability < 0.9). The following applies: 10 µM.
Take `C[C@H](CO)N1C[C@H](C)[C@@H](CN(C)C(=O)Nc2ccccc2C(F)(F)F)OCc2cn(nn2)CCCC1=O`: the cytotoxicity call is “inactive”.
On to `COc1c2ccoc2c(OC)c2oc(=O)ccc12`, for which the cytotoxicity call was “active”.
`COc1cccc(S(=O)(=O)Nc2ccc3c(c2)[C@@H]2C[C@@H](CC(=O)NCc4ccccc4F)O[C@@H](CO)[C@@H]2O3)c1`: the cytotoxicity call was “active”.
Turning to `NCC[C@H]1CC[C@H](NC(=O)C2CCCCC2)[C@@H](CO)O1`, the cytotoxicity call was “inactive”.
`Cc1noc(C)c1S(=O)(=O)Nc1ccc2c(c1)C(=O)N([C@@H](C)CO)C[C@H](C)[C@@H](CN(C)C(=O)Nc1ccccc1)O2`: the cytotoxicity call was “inactive”.
On to `C[C@@H]1CN([C@@H](C)CO)C(=O)c2cc(NS(=O)(=O)c3ccc(F)cc3)ccc2O[C@@H]1CN(C)Cc1ccncc1`, for which the cytotoxicity call was “inactive”.
As for `Cc1noc(C)c1S(=O)(=O)Nc1ccc2c(c1)C(=O)N([C@@H](C)CO)C[C@@H](C)[C@H](CN(C)C(=O)Nc1cccc3ccccc13)OCCCC[C@H](C)O2`, the cytotoxicity call is “inactive”.
Turning to `O=C(O)c1ccc(-c2ccccc2)cc1`, the cytotoxicity call was “inactive”.
With `C[C@H](CO)N1C[C@H](C)[C@@H](CN(C)C(=O)Nc2ccc(C(F)(F)F)cc2)Oc2ccc(NS(=O)(=O)c3ccc(Cl)cc3)cc2C1=O` the entry was “inactive”; with `C[C@H]1CCCCO[C@H](CN(C)S(=O)(=O)c2cn(C)cn2)[C@@H](C)CN([C@@H](C)CO)C(=O)c2cc(NS(=O)(=O)c3ccc(F)cc3)ccc2O1`, “inactive”.
Take `C[C@H](CO)N1C[C@H](C)[C@H](CN(C)C(=O)Nc2cccc3ccccc23)OCCCC[C@H](C)Oc2ccc(NS(=O)(=O)c3cccs3)cc2C1=O`: the cytotoxicity call was “inactive”.
Take `Cc1noc(C)c1NC(=O)N(C)C[C@@H]1OCCCC[C@H](C)Oc2ccc(NC(=O)c3ccccc3)cc2C(=O)N([C@@H](C)CO)C[C@@H]1C`: the cytotoxicity call was “inactive”.
For `C[C@H]1CN([C@@H](C)CO)C(=O)c2cc(NS(=O)(=O)c3cn(C)cn3)ccc2O[C@@H]1CN(C)S(=O)(=O)c1ccc(F)cc1`, the cytotoxicity call was “inactive”.
On to `C[C@H]1CN([C@@H](C)CO)C(=O)c2cccc(NC(=O)c3ccc(-c4nccs4)cc3)c2O[C@H]1CN(C)C(=O)Nc1cccc2ccccc12`, for which the cytotoxicity call is “inactive”.
As for `CCCCC[C@@H](C)N`, the cytotoxicity call was “inactive”.
Turning to `COC1=C(OC)C(=O)C(C/C=C(\C)CC/C=C(\C)CC/C=C(\C)CC/C=C(\C)CC/C=C(\C)CC/C=C(\C)CC/C=C(\C)CC/C=C(\C)CC/C=C(\C)CCC=C(C)C)=C(C)C1=O`, the cytotoxicity call was “inactive”.
Consider `Cc1noc(C)c1S(=O)(=O)N(C)C[C@@H]1OCCCC[C@H](C)Oc2ccc(NS(=O)(=O)c3cn(C)cn3)cc2C(=O)N([C@@H](C)CO)C[C@H]1C`, for which the cytotoxicity call is “inactive”.
`C[C@@H]1CCCCO[C@H](CN(C)C(=O)Nc2ccccc2)[C@@H](C)CN([C@@H](C)CO)C(=O)c2cc(NS(=O)(=O)c3cccs3)ccc2O1`: the cytotoxicity call was “active”.
With `Cc1ccc(S(=O)(=O)Nc2cccc3c2O[C@@H](CN(C)Cc2ccc(Oc4ccccc4)cc2)[C@H](C)CN([C@H](C)CO)C3=O)cc1` the entry was “inactive”; with `COc1ccc(CN2C[C@@H](C)[C@H](OC)CN(C)C(=O)c3ccc(NC(=O)c4nc5ccccc5s4)cc3OC[C@H]2C)cc1`, “inactive”; with `C[C@H]1CCCCO[C@H](CN(C)C(=O)Nc2cccc3ccccc23)[C@@H](C)CN([C@@H](C)CO)C(=O)c2cc(NC(=O)Nc3ccccc3)ccc2O1`, “inactive”.
In the case of `C[C@@H]1CCCCO[C@@H](CN(C)CC2CCCCC2)[C@H](C)CN([C@H](C)CO)C(=O)c2cc(NC(=O)Cc3ccccc3)ccc2O1`, the cytotoxicity call is “inactive”.
With `O=C1O[C@H](c2ccccc2)[C@H](c2ccccc2)N2[C@H]1[C@@H](C(=O)N1CCCCCCC1)[C@]1(C(=O)Nc3ccc(C#CC4=CCCCC4)cc31)[C@H]2c1ccccc1OCCO` the entry was “inactive”.
The result for `COc1ccc(C[C@H](N)C(=O)N[C@H]2[C@@H](O)[C@@H](n3cnc4c(N(C)C)ncnc43)O[C@@H]2CO)cc1` reads “active”.
As to `C[C@H]1CN([C@@H](C)CO)C(=O)Cc2cc(NC(=O)C3CCCCC3)ccc2O[C@@H]1CN(C)C(=O)Nc1cccc2ccccc12`, the cytotoxicity call was “inactive”.
Consider `Cc1noc(C)c1S(=O)(=O)Nc1ccc2c(c1)C(=O)N([C@H](C)CO)C[C@@H](C)[C@@H](CN(C)Cc1ccncc1)O2`, for which the cytotoxicity call was “inactive”.
As to `C[C@@H]1CN([C@@H](C)CO)C(=O)c2cc(NC(=O)Nc3ccc(C(F)(F)F)cc3)ccc2O[C@@H](C)CCCCO[C@H]1CN(C)S(=O)(=O)c1cn(C)cn1`, the cytotoxicity call is “inactive”.
With `C[C@H](CO)N1C[C@H](C)[C@H](CN(C)S(=O)(=O)c2cccs2)Oc2ccc(NC(=O)Cn3cnnn3)cc2CC1=O`, the cytotoxicity call is “inactive”.
With `C[C@H]1CCCCO[C@H](CN(C)Cc2ccccc2)[C@@H](C)CN([C@@H](C)CO)C(=O)c2cc(NC(=O)Nc3ccc(C(F)(F)F)cc3)ccc2O1`, the cytotoxicity call is “active”.
For the molecule `C[C@@H]1CCCn2nncc2COCCNC1=O`, the cytotoxicity call is “inactive”.
For the molecule `C[C@H](CO)N1C[C@H](C)[C@H](CN(C)S(C)(=O)=O)Oc2ccc(NC(=O)Cc3ccccc3)cc2C1=O`, the cytotoxicity call is “inactive”.
Turning to `CC(C)NC(=O)Nc1cccc2c1O[C@H](CN(C)Cc1ccc(-c3ccccc3)cc1)[C@H](C)CN([C@H](C)CO)C2=O`, the cytotoxicity call is “inactive”.
With `Cc1ccccc1S(=O)(=O)N1C[C@@H](O)COC[C@@H]2O[C@H](CC(=O)NCCc3ccncc3)CC[C@H]21` the entry was “inactive”.
Consider `CC=Cc1ccc2n(c1=O)C[C@@H]1[C@@H](CO)[C@H](C(=O)NCCc3cn(C)cn3)[C@H]2N1C(=O)C1CC1`, for which the cytotoxicity call is “inactive”.
With `O=C(C[C@H]1C=C[C@H](NC(=O)c2cccnc2)[C@@H](CO)O1)NCCN1CCCCC1` the entry was “active”.
The result for `C[C@@H]1CCCCO[C@H](CN(C)Cc2ccc3c(c2)OCO3)[C@@H](C)CN([C@H](C)CO)C(=O)c2cc(NC(=O)Nc3ccc(F)cc3)ccc2O1` reads “active”; that for `O=C(C[C@H]1C[C@H]2c3cc(NC(=O)c4ccc5c(c4)OCO5)ccc3O[C@H]2[C@H](CO)O1)NCc1ccc(Oc2ccccc2)cc1`, “active”; that for `CCN(CC)CCOc1ccc(Nc2ncc3cc(-c4c(Cl)cccc4Cl)c(=O)n(C)c3n2)cc1`, “active”.
As to `CC(C)NC(=O)N(C)C[C@@H]1Oc2c(NC(=O)Nc3ccc4c(c3)OCO4)cccc2C(=O)N([C@@H](C)CO)C[C@H]1C`, the cytotoxicity call is “active”.
The result for `C[C@H]1CCCCO[C@H](CN(C)Cc2ccncc2)[C@@H](C)CN([C@@H](C)CO)C(=O)c2cc(NC(=O)Nc3ccc(C(F)(F)F)cc3)ccc2O1` reads “active”.
